Source: PubChem BioAssay AID1159580 (chemical genetic matrix, 2015)
“And” between values parts separate entries of the source, which are not always exact repeats. Equal entries are not always repeated. Among all 5,500 compounds or so, about 2,000 (36%) were called active. Another 18% or so got no clear call; they are omitted. Rule as the data show it: active = normalized growth mostly below about 0.91 (no sharp cut-off); inconclusive = no clear call, values can overlap the other calls; inactive = mostly above about 0.92. The list shows a part of the results.

Experiment: chemical genetic growth profiling, strain panel (AID 1159580);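 also: tested at 20 µM; growth read once vehicle control cultures reached saturation at 30 °C; 1 = growth at the plate median or of vehicle wells; lower values mean less growth of the strain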
Details: growth OD

Measured: normalized growth

C[C@@H]1OC(O[C@H]2[C@H](O)[C@@H](O)[C@H](OC[C@H]3O[C@@H](OC(=O)[C@]45CCC(C)(C)CC4C4=CCC6[C@@]7(C)CC[C@H](OC8OC[C@H](O)[C@H](O)[C@H]8OC8O[C@@H](C)[C@H](O)[C@@H](O)[C@H]8O)[C@@](C)(CO)C7CC[C@@]6(C)[C@]4(C)CC5)[C@H](O)[C@@H](O)[C@@H]3O)O[C@@H]2CO)[C@H](O)[C@H](O)[C@H]1O (some centres undefined)
inactive: S. cerevisiae deletion strains, locus YBR021W, strain FUR4, active compounds read low 0.991 | S. cerevisiae deletion strains, locus YBR229C, strain ROT2, active compounds read low 0.987 | S. cerevisiae deletion strains, locus YCL029C, strain bik1, active compounds read low 0.985 | S. cerevisiae deletion strains, locus YDL035C, strain GPR1, active compounds read low 1 | S. cerevisiae deletion strains, locus YDL074C, strain BRE1, active compounds read low 0.99 | S. cerevisiae deletion strains, locus YDL101C, strain DUN1, active compounds read low 0.992 | S. cerevisiae deletion strains, locus YDL134C, strain PPH21, active compounds read low 1.02 | S. cerevisiae deletion strains, locus YDL185W, strain tfp1, active compounds read low 0.97 | S. cerevisiae deletion strains, locus YDL192W, strain arf1, active compounds read low 0.985 | S. cerevisiae deletion strains, locus YDR101C, strain arx1, active compounds read low 0.995 | S. cerevisiae deletion strains, locus YDR150W, strain NUM1, active compounds read low 0.998 | S. cerevisiae deletion strains, locus YDR162C, strain NBP2, active compounds read low 1.02 | S. cerevisiae deletion strains, locus YDR318W, strain mcm21, active compounds read low 0.993 | S. cerevisiae deletion strains, locus YDR388W, active compounds read low 0.986 | S. cerevisiae deletion strains, locus YDR502C, strain sam2, active compounds read low 0.99 | S. cerevisiae deletion strains, locus YEL061C, strain CIN8, active compounds read low 0.993 | S. cerevisiae deletion strains, locus YER110C, active compounds read low 0.986 | S. cerevisiae deletion strains, locus YER155C, strain BEM2, active compounds read low 0.989 | S. cerevisiae deletion strains, locus YER167W, strain BCK2, active compounds read low 1 | S. cerevisiae deletion strains, locus YGL078C, strain dbp3, active compounds read low 0.985 | S. cerevisiae deletion strains, locus YGL086W, strain mad1, active compounds read low 1.01 | S. cerevisiae deletion strains, locus YGL248W, strain PDE1, active compounds read low 0.991 | S. cerevisiae deletion strains, locus YGR135W, strain pre9, active compounds read low 0.993 | S. cerevisiae deletion strains, locus YGR229C, strain SMI1, active compounds read low 1.01 | S. cerevisiae deletion strains, locus YGR252W, strain gcn5, active compounds read low 0.987 | S. cerevisiae deletion strains, locus YHR030C, strain SLT2, active compounds read low 0.997 and 1.02 | S. cerevisiae deletion strains, locus YHR079C, strain IRE1 (second series), active compounds read low 0.993 | S. cerevisiae deletion strains, locus YHR079C, strain IRE1, active compounds read low 1.01 | S. cerevisiae deletion strains, locus YHR094C, strain hxt1, active compounds read low 0.996 | S. cerevisiae deletion strains, locus YHR129C, strain ARP1, active compounds read low 0.99 | S. cerevisiae deletion strains, locus YHR200W, strain rpn10, active compounds read low 0.997 | S. cerevisiae deletion strains, locus YIL066C, strain RNR3, active compounds read low 1 | S. cerevisiae deletion strains, locus YIL073C, strain SPO22, active compounds read low 0.993 | S. cerevisiae deletion strains, locus YIL125W, strain kgd1, active compounds read low 0.983 | S. cerevisiae deletion strains, locus YIR030C, strain dcg1, active compounds read low 1 | S. cerevisiae deletion strains, locus YJL095W, strain BCK1, active compounds read low 1.01 and 0.985 | S. cerevisiae deletion strains, locus YJL134W, strain LCB3, active compounds read low 0.991 | S. cerevisiae deletion strains, locus YJL168C, strain set2, active compounds read low 0.991 | S. cerevisiae deletion strains, locus YJL187C, strain SWE1 (second series), active compounds read low 0.997 | S. cerevisiae deletion strains, locus YJR043C, strain POL32, active compounds read low 1.02 | S. cerevisiae deletion strains, locus YJR066W, strain TOR1, active compounds read low 0.967 | S. cerevisiae deletion strains, locus YJR075W, strain HOC1, active compounds read low 1.02 | S. cerevisiae deletion strains, locus YKL009W, strain mrt4, active compounds read low 0.968 | S. cerevisiae deletion strains, locus YKL068W, active compounds read low 0.98 | S. cerevisiae deletion strains, locus YKL085W, strain MDH1 (second series), active compounds read low 1 | S. cerevisiae deletion strains, locus YKL085W, strain MDH1, active compounds read low 1 | S. cerevisiae deletion strains, locus YKL190W, strain CNB1, active compounds read low 0.995 | S. cerevisiae deletion strains, locus YKR001C, strain vps1, active compounds read low 0.984 | S. cerevisiae deletion strains, locus YLR039C, strain RIC1, active compounds read low 1.04 | S. cerevisiae deletion strains, locus YLR058C, strain SHM2, active compounds read low 0.988 | S. cerevisiae deletion strains, locus YLR102C, strain apc9, active compounds read low 0.993 | S. cerevisiae deletion strains, locus YLR113W, strain HOG1, active compounds read low 0.992 | S. cerevisiae deletion strains, locus YLR262C, strain YPT6, active compounds read low 1.03 | S. cerevisiae deletion strains, locus YLR268W, strain sec22, active compounds read low 0.992 | S. cerevisiae deletion strains, locus YLR330W, strain CHS5, active compounds read low 0.989 | S. cerevisiae deletion strains, locus YLR342W, strain FKS1 (second series), active compounds read low 1.01 | S. cerevisiae deletion strains, locus YLR371W, strain rom2, active compounds read low 0.986 | S. cerevisiae deletion strains, locus YLR418C, strain cdc73, active compounds read low 0.992 | S. cerevisiae deletion strains, locus YML016C, strain PPZ1, active compounds read low 0.987 | S. cerevisiae deletion strains, locus YML032C, strain rad52, active compounds read low 0.986 | S. cerevisiae deletion strains, locus YML124C, strain tub3, active compounds read low 0.991 | S. cerevisiae deletion strains, locus YMR078C, strain ctf18, active compounds read low 0.985 | S. cerevisiae deletion strains, locus YMR223W, strain ubp8, active compounds read low 0.98 | S. cerevisiae deletion strains, locus YMR263W, strain SAP30, active compounds read low 1.01 | S. cerevisiae deletion strains, locus YMR307W, strain GAS1, active compounds read low 1.06 | S. cerevisiae deletion strains, locus YNL067W, strain RPL9B, active compounds read low 1.01 | S. cerevisiae deletion strains, locus YNL128W, strain TEP1, active compounds read low 0.994 | S. cerevisiae deletion strains, locus YNL153C, strain GIM3, active compounds read low 1.02 | S. cerevisiae deletion strains, locus YNL183C, strain NPR1, active compounds read low 0.983 | S. cerevisiae deletion strains, locus YNL233W, strain BNI4, active compounds read low 1 | S. cerevisiae deletion strains, locus YNL250W, strain rad50, active compounds read low 0.971 | S. cerevisiae deletion strains, locus YNL271C, strain bni1, active compounds read low 0.987 | S. cerevisiae deletion strains, locus YNL298W, strain CLA4, active compounds read low 0.993 | S. cerevisiae deletion strains, locus YNL307C, strain MCK1, active compounds read low 0.989 | S. cerevisiae deletion strains, locus YNR052C, strain pop2, active compounds read low 0.978 | S. cerevisiae deletion strains, locus YOL006C, strain TOP1, active compounds read low 0.946 | S. cerevisiae deletion strains, locus YOL012C, strain htz1 0.966 | S. cerevisiae deletion strains, locus YOL147C, strain pex11, active compounds read low 0.997 | S. cerevisiae deletion strains, locus YOR061W, strain CKA2, active compounds read low 0.984 | S. cerevisiae deletion strains, locus YOR069W, strain VPS5, active compounds read low 0.991 | S. cerevisiae deletion strains, locus YOR136W, strain idh2, active compounds read low 0.979 | S. cerevisiae deletion strains, locus YOR144C, strain elg1, active compounds read low 0.997 | S. cerevisiae deletion strains, locus YOR184W, strain ser1, active compounds read low 1.01 | S. cerevisiae deletion strains, locus YOR231W, strain MKK1, active compounds read low 0.983 | S. cerevisiae deletion strains, locus YOR316C, strain cot1, active compounds read low 0.983 | S. cerevisiae deletion strains, locus YPL055C, strain LGE1, active compounds read low 1.02 | S. cerevisiae deletion strains, locus YPL241C, strain CIN2, active compounds read low 0.997 | S. cerevisiae deletion strains, locus YPL256C, strain CLN2, active compounds read low 1.04 | S. cerevisiae deletion strains, locus YPR119W, strain clb2, active compounds read low 0.991 | S. cerevisiae deletion strains, locus YPR141C, strain kar3, active compounds read low 0.982 | S. cerevisiae deletion strains, locus YPR163C, strain tif3, active compounds read low 0.994 | S. cerevisiae deletion strains, locus YPR167C, strain met16, active compounds read low 0.985 | S. cerevisiae deletion strains, strain wtn01, active compounds read low 1 | S. cerevisiae strains, strain wild type, active compounds read low 0.994
